Data: PubChem BioAssay (EPA / NIEHS)
Records with an inconclusive call do not appear. The source made the active and inactive calls. The calls were made as follows, unless noted: active = hit-call score of the fitted dose curve at least 0.9, where 1 is the maximum; inconclusive = response in the unintended direction; inactive = score below 0.9.

Legend:
Caspase-1 (Homo sapiens) = Caspase-1 (Homo sapiens) (UniProt P29466); test: NVS_ENZ_hCASP1: NovaScreen (NVS) Enzymatic Assay for human Caspase 1 (CASP1) (AID 2283132)
Procedure, shortened: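 Compounds were first tested in duplicate at 25 uM, with follow-up concentration series up to 50 uM. The bacterially expressed enzyme was read by fluorescence at 1 h post-dosing. Signal loss versus DMSO baseline indicates reduced enzyme activity.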

[1] = biological target: human Matrix Metalloproteinase-1 (MMP1), MMP1 (gene 4312) (UniProt P03956); test: NVS_ENZ_hMMP1: NovaScreen (NVS) Enzymatic Assay for human Matrix Metalloproteinase-1 (MMP1) (AID 2283181)
human Matrix Metalloproteinase-1 (MMP1), MMP1 (gene 4312), sequence (P03956 whole entry, looked up): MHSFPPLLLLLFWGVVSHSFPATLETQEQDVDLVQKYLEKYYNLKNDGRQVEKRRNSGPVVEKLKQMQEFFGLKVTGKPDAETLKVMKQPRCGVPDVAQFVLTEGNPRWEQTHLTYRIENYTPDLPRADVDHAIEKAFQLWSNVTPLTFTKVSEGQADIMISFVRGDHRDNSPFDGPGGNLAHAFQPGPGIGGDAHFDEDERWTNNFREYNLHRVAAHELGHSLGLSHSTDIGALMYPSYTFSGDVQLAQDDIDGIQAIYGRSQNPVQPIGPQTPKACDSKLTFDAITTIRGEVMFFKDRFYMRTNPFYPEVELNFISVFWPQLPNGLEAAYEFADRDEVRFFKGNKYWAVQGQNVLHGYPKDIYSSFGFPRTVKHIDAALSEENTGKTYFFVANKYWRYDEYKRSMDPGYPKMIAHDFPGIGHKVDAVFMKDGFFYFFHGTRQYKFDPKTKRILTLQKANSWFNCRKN
Procedure, shortened: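 Cell-free fluorescent substrate assay of human MMP1, read after 1 h. A single 25 uM duplicate screen was followed by concentration series to a maximum of 50 uM for actives meeting threshold; inhibition analysed against DMSO baseline.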

[2] = biological target: rat Monoamine Oxidase, MAO-B, Central (MAOBC), Maob (gene 25750) (UniProt P19643); test: NVS_ENZ_rMAOBC: NovaScreen (NVS) Enzymatic Assay for rat Monoamine Oxidase, MAO-B, Central (MAOBC) (AID 2283238)
rat Monoamine Oxidase, MAO-B, Central (MAOBC), Maob (gene 25750), sequence (P19643 whole entry, looked up): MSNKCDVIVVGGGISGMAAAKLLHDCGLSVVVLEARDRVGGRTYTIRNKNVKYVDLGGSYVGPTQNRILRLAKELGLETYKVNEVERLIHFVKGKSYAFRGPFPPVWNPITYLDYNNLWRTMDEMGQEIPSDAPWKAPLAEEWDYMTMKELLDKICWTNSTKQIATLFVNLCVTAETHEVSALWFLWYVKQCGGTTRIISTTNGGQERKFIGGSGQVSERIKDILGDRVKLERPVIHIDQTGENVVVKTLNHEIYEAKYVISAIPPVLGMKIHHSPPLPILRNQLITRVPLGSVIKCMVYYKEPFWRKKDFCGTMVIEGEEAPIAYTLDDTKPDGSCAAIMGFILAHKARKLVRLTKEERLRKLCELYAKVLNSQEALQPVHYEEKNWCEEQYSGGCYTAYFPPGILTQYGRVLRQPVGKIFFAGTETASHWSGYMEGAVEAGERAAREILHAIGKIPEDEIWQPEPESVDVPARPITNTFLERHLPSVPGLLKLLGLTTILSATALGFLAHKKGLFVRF
Procedure, shortened: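 Here MAO-B activity in rat brain preparations is quantified radiometrically, counts taken at 1.17 hours. Concentration-response runs reach 50 uM, with plate controls, and values are fitted as loss of signal from the DMSO baseline.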

[3] = biological target: rat Monoamine Oxidase, MAO-B, Peripheral (MAOBP), Maob (gene 25750) (UniProt P19643); test: NVS_ENZ_rMAOBP: NovaScreen (NVS) Enzymatic Assay for rat Monoamine Oxidase, MAO-B, Peripheral (MAOBP) (AID 2283242)
[4] = biological target: human AMP-activated Protein Kinase, alpha 1 (AMPKa1), PRKAA1 (gene 5562) (UniProt Q13131); test: NVS_ENZ_hAMPKa1: NovaScreen (NVS) Enzymatic Assay for human AMP-activated Protein Kinase, alpha 1 (AMPKa1) (AID 2283130)
human AMP-activated Protein Kinase, alpha 1 (AMPKa1), PRKAA1 (gene 5562), sequence (Q13131 whole entry, looked up): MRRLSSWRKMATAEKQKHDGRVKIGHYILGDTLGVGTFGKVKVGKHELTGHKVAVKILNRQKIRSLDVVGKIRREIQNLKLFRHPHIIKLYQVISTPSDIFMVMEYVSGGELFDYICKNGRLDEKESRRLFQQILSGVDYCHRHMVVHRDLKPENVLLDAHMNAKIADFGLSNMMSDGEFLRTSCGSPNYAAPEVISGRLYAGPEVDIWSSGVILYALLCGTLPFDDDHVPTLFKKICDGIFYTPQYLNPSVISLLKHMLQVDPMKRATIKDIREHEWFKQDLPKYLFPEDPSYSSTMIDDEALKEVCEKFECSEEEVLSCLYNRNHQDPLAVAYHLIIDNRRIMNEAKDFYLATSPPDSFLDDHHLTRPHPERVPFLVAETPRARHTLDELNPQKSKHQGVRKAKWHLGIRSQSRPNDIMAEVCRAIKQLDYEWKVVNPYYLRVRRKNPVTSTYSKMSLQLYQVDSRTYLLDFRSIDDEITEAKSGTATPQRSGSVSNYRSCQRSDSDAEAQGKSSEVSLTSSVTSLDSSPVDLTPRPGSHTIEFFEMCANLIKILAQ
Procedure, shortened: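 Compounds were screened in duplicate at 25 uM, and those reaching ~30% inhibition were titrated up to 50 uM. The enzyme was recombinant human AMPKα1, and kinase turnover was read by fluorescence/mobility shift 1 h post-dosing as loss of signal versus DMSO.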

[5] = biological target: human Fibroblast Growth Factor Receptor 1 (FGFR1), FGFR1 (gene 2260) (UniProt P11362); test: NVS_ENZ_hFGFR1: NovaScreen (NVS) Enzymatic Assay for human Fibroblast Growth Factor Receptor 1 (FGFR1) (AID 2283159);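 as to AC50: hits lower the signal so potencies describe inhibitors of the kinase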
Procedure, shortened: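 Cell-free recombinant kinase with fluorescent substrate, product separated by electrophoretic mobility shift; read 1 hour after dosing, loss of signal relative to DMSO. Initial screen in duplicate at 25 uM, actives followed in concentration series.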

[6] = biological target: human MET Proto-Oncogene, Receptor Tyrosine Kinase (MET), MET (gene 4233) (UniProt P08581); test: NVS_ENZ_hMet: NovaScreen (NVS) Enzymatic Assay for human MET Proto-Oncogene, Receptor Tyrosine Kinase (MET) (AID 2283180)
human MET Proto-Oncogene, Receptor Tyrosine Kinase (MET), MET (gene 4233), sequence (P08581 whole entry, looked up): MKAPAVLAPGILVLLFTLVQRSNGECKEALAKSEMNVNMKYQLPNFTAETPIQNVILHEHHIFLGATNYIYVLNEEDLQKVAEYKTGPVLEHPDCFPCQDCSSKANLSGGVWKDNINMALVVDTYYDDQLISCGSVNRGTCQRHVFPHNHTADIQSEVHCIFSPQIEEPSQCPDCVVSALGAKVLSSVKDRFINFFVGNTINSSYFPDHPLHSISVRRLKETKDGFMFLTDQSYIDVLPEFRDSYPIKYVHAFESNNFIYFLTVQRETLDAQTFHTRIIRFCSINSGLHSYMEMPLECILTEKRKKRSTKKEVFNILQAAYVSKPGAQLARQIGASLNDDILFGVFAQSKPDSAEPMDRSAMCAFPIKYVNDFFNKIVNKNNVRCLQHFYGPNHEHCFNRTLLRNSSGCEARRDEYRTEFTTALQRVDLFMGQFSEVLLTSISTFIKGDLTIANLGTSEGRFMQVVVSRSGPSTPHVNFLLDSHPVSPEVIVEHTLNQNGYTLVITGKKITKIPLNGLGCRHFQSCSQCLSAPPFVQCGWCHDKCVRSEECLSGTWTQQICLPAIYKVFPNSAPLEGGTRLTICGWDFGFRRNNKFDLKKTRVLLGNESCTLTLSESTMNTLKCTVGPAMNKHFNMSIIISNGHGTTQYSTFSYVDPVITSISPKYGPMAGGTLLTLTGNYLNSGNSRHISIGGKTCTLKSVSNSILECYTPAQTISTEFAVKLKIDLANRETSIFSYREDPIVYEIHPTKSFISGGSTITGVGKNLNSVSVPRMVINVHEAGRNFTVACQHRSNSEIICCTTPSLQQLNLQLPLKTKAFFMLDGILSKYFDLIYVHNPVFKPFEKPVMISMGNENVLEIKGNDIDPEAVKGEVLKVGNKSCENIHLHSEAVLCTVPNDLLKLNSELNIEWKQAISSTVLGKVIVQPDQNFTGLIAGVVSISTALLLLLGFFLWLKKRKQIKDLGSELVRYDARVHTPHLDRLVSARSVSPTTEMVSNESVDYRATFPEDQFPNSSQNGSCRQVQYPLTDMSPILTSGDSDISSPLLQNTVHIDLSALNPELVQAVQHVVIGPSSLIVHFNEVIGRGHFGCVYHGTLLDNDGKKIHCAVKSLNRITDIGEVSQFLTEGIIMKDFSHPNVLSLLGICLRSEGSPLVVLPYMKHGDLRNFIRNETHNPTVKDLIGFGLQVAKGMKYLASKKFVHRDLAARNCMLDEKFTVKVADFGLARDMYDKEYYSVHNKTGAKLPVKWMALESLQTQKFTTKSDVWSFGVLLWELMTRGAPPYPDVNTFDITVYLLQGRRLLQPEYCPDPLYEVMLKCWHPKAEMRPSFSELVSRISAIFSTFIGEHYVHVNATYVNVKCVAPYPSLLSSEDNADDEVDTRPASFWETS
Procedure, shortened: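 Hits from a 25 uM duplicate screen were retested in concentration series up to 50 uM. Enzyme activity was measured by fluorescence after electrophoretic separation of product from substrate, 1 h after compound addition, relative to DMSO.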

[7] = biological target: human Tyrosine Protein Kinase Receptor Tie-2 (Tie2), TEK (gene 7010) (UniProt Q02763); test: NVS_ENZ_hTie2: NovaScreen (NVS) Enzymatic Assay for human Tyrosine Protein Kinase Receptor Tie-2 (Tie2) (AID 2283225)
human Tyrosine Protein Kinase Receptor Tie-2 (Tie2), TEK (gene 7010), sequence (Q02763 whole entry, looked up): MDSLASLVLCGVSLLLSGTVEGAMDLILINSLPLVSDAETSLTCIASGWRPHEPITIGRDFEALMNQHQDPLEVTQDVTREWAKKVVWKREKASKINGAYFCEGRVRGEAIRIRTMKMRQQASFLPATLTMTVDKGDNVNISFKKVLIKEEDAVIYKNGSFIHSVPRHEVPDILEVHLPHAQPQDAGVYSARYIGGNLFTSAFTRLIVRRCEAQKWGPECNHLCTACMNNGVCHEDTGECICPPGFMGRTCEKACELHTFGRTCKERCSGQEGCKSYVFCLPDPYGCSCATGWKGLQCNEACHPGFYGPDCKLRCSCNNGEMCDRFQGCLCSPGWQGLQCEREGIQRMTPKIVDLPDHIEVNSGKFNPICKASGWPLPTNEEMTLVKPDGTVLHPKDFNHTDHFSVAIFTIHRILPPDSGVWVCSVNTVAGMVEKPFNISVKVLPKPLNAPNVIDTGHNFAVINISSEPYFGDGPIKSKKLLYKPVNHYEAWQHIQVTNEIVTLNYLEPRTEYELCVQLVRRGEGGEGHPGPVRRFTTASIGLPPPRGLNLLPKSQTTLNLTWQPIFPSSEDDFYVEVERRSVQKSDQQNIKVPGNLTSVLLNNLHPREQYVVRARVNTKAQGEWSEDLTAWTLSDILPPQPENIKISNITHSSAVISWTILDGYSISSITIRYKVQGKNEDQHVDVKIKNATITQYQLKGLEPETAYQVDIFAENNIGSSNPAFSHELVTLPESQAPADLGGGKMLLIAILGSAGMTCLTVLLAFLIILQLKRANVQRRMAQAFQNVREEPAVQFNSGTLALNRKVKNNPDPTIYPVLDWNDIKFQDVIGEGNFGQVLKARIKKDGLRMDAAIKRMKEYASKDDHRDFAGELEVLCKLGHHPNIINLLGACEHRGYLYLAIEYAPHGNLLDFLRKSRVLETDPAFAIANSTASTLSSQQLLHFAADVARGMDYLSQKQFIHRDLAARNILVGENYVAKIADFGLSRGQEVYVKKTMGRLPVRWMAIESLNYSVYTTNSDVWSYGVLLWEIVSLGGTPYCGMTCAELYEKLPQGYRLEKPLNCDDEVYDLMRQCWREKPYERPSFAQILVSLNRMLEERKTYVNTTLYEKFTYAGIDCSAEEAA
Procedure, shortened: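 Substrate and product were separated by mobility shift and detected by fluorescence after a 1-hour reaction with recombinant Tie2. Chemicals passing a 25 uM single-point screen were titrated to a maximum of 50 uM. Results were normalized to DMSO baseline.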

[8] = biological target: rat Oxytocin Receptor (OXT), Oxtr (gene 25342) (UniProt P70536); test: NVS_GPCR_rOXT: NovaScreen (NVS) G Protein-Coupled Receptor Assay for rat Oxytocin Receptor (OXT) (AID 2283330)
Procedure, shortened: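 Binding to rat uterine membrane receptor was followed by scintillation counting of filter-trapped radioligand after 1 h. A 25 uM duplicate single-point screen preceded concentration series with a top of 50 uM. Signal loss was analysed relative to DMSO.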

[9] = biological target: human IkappaB Kinase alpha (IKKa), CHUK (gene 1147) (UniProt O15111); test: NVS_ENZ_hIKKa: NovaScreen (NVS) Enzymatic Assay for human IkappaB Kinase alpha (IKKa) (AID 2283167)
Procedure, shortened: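 Compounds first run in duplicate at 25 uM, those meeting threshold (e.g. 30% inhibition) retested to maximum 50 uM. Enzyme activity of recombinant IKKa measured by fluorescence with electrophoretic mobility shift separation, 1 hour post-dosing, DMSO baseline.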

[10] = biological target: human Aurora Kinase A - serine/threonine-protein Kinase 6 (AurA), AURKA (gene 6790) (UniProt O14965); test: NVS_ENZ_hAurA: NovaScreen (NVS) Enzymatic Assay for human Aurora Kinase A - serine/threonine-protein Kinase 6 (AurA) (AID 2283142)
human Aurora Kinase A - serine/threonine-protein Kinase 6 (AurA), AURKA (gene 6790), sequence (O14965 whole entry, looked up): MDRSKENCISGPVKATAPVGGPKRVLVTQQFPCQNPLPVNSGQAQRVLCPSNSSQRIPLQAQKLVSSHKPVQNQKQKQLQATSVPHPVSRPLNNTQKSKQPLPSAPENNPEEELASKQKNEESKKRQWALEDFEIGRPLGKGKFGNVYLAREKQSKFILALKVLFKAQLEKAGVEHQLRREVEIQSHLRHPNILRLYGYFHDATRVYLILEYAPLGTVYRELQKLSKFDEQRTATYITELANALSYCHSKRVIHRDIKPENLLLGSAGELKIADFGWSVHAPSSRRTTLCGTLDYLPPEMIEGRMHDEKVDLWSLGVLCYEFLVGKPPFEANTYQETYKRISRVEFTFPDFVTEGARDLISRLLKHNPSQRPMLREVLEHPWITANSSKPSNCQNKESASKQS
Procedure, shortened: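 Recombinant human AurA activity read by fluorescence after mobility-shift separation of product from substrate; 1 hour incubation. Chemicals first run in duplicate at 25 uM, then concentration series to 50 uM if over threshold; fitted relative to DMSO.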

[11] = biological target: Bile acid receptor (Homo sapiens) (UniProt Q96RI1); test: NVS_NR_hFXR_Agonist: NovaScreen (NVS) Nuclear Receptor Binding Assay for human Farnesoid X Receptor Agonism (FXR) (AID 2283347)
Procedure, shortened: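 Agonist-mode FXR assay read by time-resolved FRET 1 h after compound addition, using isolated human receptor protein without cells. Duplicate 25 uM single-point primary screen, concentration series for confirmed actives; DMSO as baseline.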

[12] = biological target: human Caspase 2 (CASP2), CASP2 (gene 835) (UniProt P42575); test: NVS_ENZ_hCASP2: NovaScreen (NVS) Enzymatic Assay for human Caspase 2 (CASP2) (AID 2283135)
Procedure, shortened: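 Single-point duplicate testing at 25 uM preceded concentration series topping at 50 uM. Activity of the recombinant E. coli-derived protease was followed by fluorescent substrate cleavage 1 h post-dosing, relative to DMSO.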

[13] = biological target: human p21 Activated Kinase 4 (PAK4), PAK4 (gene 10298) (UniProt O96013); test: NVS_ENZ_hPAK4: NovaScreen (NVS) Enzymatic Assay for human p21 Activated Kinase 4 (PAK4) (AID 2283189)
human p21 Activated Kinase 4 (PAK4), PAK4 (gene 10298), sequence (O96013 whole entry, looked up): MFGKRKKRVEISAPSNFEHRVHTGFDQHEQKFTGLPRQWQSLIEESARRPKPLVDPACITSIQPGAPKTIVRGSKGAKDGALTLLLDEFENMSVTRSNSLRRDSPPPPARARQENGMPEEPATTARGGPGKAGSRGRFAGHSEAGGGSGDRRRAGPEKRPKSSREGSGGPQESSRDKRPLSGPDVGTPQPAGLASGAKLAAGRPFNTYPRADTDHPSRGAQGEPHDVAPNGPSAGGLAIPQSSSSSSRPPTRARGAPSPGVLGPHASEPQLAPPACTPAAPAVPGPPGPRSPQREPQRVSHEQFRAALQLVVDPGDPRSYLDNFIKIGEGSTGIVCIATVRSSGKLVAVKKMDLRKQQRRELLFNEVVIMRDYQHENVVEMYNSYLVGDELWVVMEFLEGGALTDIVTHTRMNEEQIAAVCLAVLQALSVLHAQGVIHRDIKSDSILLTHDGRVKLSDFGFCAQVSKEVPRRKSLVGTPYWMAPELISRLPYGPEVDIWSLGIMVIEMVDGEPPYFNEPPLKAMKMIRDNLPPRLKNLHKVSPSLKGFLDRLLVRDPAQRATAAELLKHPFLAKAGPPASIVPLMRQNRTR
Procedure, shortened: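 Extracted PAK4 enzyme activity read by fluorescence with mobility-shift separation 1 h after chemical addition. Duplicate single-concentration screen at 25 uM, DMSO as negative control.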

[14] = biological target: human Raf-1 Proto-Oncogene, serine/threonine Kinase (RAF1), RAF1 (gene 5894) (UniProt P04049); test: NVS_ENZ_hRAF1: NovaScreen (NVS) Enzymatic Assay for human Raf-1 Proto-Oncogene, serine/threonine Kinase (RAF1) (AID 2283216)
Procedure, shortened: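 Single-point screening at 25 uM (duplicate), followed by singleton concentration-response to 50 uM maximum for chemicals exceeding threshold. Enzyme activity from fluorescent substrate-product mobility-shift separation after 1 h, relative to DMSO.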

[15] = ATG_M_32_XSP2: Attagene TRANS-FACTORIAL Multi-Species (XSP2) HepG2 Assay for M19 Transcription Factor (Internal Marker) (AID 2283826)
Procedure, shortened: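 Total RNA is taken from compound-treated HepG2 cells after 24 h and reverse-transcribed; reporter cDNA is PCR-amplified, end-labelled with 6-FAM, digested with HpaI for 2h at 37 C and sized by capillary electrophoresis. Activity is fitted in the positive direction against DMSO.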

[16] = CCTE_Harrill_HTTr_Apoptosis_PRF_DMEM_12hr: (Pilot) CCTE's 12-hour Apoptosis Assessment for the High-Throughput Transcriptomics (HTTr) Platform, in MCF-7 cells cultured in phenol red-free DMEM + 10% charcoal-stripped fetal bovine serum, Harrill Lab (AID 2283985; active = hit-call score of the fitted dose curve at least 0.9, where 1 is the maximum; inactive = score below 0.9)
Procedure, shortened: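 Caspase-3/7 activity by CellEvent Green high content imaging after 12 h compound exposure (eight concentrations) in MCF-7 grown in phenol red-free DMEM plus 10% charcoal-stripped serum; DMSO as baseline.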

[17] = biological target: human Ephrin type-B Receptor 2 (EphB2), EPHB2 (gene 2048) (UniProt P29323); test: NVS_ENZ_hEphB2: NovaScreen (NVS) Enzymatic Assay for human Ephrin type-B Receptor 2 (EphB2) (AID 2283156)
Procedure, shortened: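 Compounds were first tested in duplicate at 25 uM, with hits rerun singly in concentration series up to 50 uM. Enzyme activity on fluorescent substrate was read at 1 h by mobility-shift separation, scored as signal loss relative to DMSO.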

[18] = biological target: human Phosphatase and Tensin Homolog (PTEN), PTEN (gene 5728) (UniProt P60484); test: NVS_ENZ_hPTEN: NovaScreen (NVS) Enzymatic Assay for human Phosphatase and Tensin Homolog (PTEN) (AID 2283203)
Procedure, shortened: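 Loss of fluorescent product signal after mobility-shift separation reports PTEN activity, recombinant human enzyme, 1 h after compound addition. Single 25 uM duplicate screen, then concentration-response on actives; DMSO baseline.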

[19] = biological target: human Protein Tyrosine Phosphatase Non-receptor Type 2 (PTPN2), PTPN2 (gene 5771) (UniProt P17706); test: NVS_ENZ_hPTPN2: NovaScreen (NVS) Enzymatic Assay for human Protein Tyrosine Phosphatase Non-receptor Type 2 (PTPN2) (AID 2283207)
Procedure, shortened: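 Activity measured as fluorescence after mobility-shift separation of substrate and product, 1 h after compound. Duplicate single-point 25 uM primary testing, concentration series for actives; inhibition scored as signal loss relative to DMSO baseline.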

## CCc1cc(SCc2sc(-c3ccc(C(F)(F)F)cc3)nc2CN2CCN(c3ccc(OC)cc3)CC2)ccc1OCC(=O)O
Caspase-1 (Homo sapiens)
  AC50: 46.1 µM (active)
[1]
  AC50: 1.06 µM (active)
[2]
  AC50: 15 µM (active)
[3]
  outcome: inactive

## CCN(CC)C(=O)c1cc(S(=O)(=O)Cc2ccccc2)c(N2CCC(c3ccccc3)CC2)cc1N(CC)CCN(C)C
[4]
  AC50: 34.9 µM (active)
[5]
  outcome: inactive
[6]
  outcome: inactive
[7]
  outcome: inactive
[8]
  AC50: 6.13 µM (active)

## O=C(OCCOCCOC(=O)c1ccccc1)c1ccccc1
[4]
  outcome: inactive
[5]
  outcome: inactive
[9]
  outcome: inactive

## CN(C)c1ccc(Cc2ccc(N(C)C)cc2)cc1
[10]
  outcome: inactive

## c1ccc(C[n+]2cccc3ccccc32)cc1
[4]
  outcome: inactive
[11]
  outcome: inactive

## O=C(O)CCN(C1(C(=O)NO)CCCC1)S(=O)(=O)c1ccc(Oc2ccc(F)cc2)cc1
[12]
  outcome: inactive
[1]
  AC50: 3.49 µM (active)

## N[C@@H](Cc1cc(I)c(Oc2ccc(O)c(I)c2)c(I)c1)C(=O)O
[4]
  outcome: inactive
[10]
  AC50: 4.51 µM (active)
[6]
  outcome: inactive
[13]
  outcome: inactive
[14]
  outcome: inactive
[7]
  outcome: inactive
[2]
  outcome: inactive
[15]
  outcome: inactive
[16]
  outcome: inactive

## Cc1[nH]nc2c1N=C(c1ccccc1Cl)c1cc([N+](=O)[O-])ccc1N2
[4]
  AC50: 17 µM (active)
[10]
  AC50: 0.00702 µM (active)
[17]
  outcome: inactive
[5]
  AC50: 41.4 µM (active)
[13]
  AC50: 9.53 µM (active)
[7]
  outcome: inactive

## FC(F)(F)C(F)(F)C(F)(F)C(F)(F)C(F)(F)C(F)(F)CCI
[10]
  outcome: inactive
[5]
  outcome: inactive
[6]
  outcome: inactive
[1]
  outcome: inactive
[13]
  outcome: inactive
[18]
  outcome: inactive
[19]
  outcome: inactive
[14]
  outcome: inactive
[7]
  outcome: inactive

## CC1(C)NC(=O)NC1=O
[4]
  outcome: inactive
[13]
  outcome: inactive
